# Hits are enriched below; roughly 0.24% of the tested compounds scored in any of these assays.
# mcGAS inh: inhibitors of mouse cGAS; Q8C6L5; recombinant cGAS, Kinase-Glo ATP depletion luminescence; inhibition, % at 12.5 µM; 160,000 compounds, 0.15% hits; AID 1259399
# NPYLR7 ag: activates Aedes aegypti NPYLR7 receptor; HEK293T NPYLR7/Galpha15, GCaMP6s calcium fluorescence; activation, % at 10 µM; 270,000 compounds, 0.15% hits; in the data active = activation above about 40%
# hcGAS lum: inhibitors of human cGAS; recombinant h-cGAS, ATP depletion, Kinase-Glo luminescence; inhibition, % at 12.5 µM; 290,000 compounds, 0.081% hits; AID 1259398
# Target sequence (Q8N884 whole entry, looked up): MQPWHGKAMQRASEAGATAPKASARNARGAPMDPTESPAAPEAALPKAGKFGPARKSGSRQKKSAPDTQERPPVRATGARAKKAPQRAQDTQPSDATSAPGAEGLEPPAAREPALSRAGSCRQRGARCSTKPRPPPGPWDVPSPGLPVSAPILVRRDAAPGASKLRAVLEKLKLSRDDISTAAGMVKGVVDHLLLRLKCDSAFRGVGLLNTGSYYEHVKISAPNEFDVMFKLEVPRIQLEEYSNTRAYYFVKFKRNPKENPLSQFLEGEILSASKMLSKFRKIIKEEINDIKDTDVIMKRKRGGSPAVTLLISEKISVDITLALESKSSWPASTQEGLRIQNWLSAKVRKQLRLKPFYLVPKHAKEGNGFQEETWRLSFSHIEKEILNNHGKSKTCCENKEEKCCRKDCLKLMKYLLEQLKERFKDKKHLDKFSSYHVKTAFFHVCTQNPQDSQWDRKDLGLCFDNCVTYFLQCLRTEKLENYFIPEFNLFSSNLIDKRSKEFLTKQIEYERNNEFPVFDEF
# Hits are given with their value; i = inactive; nt = not tested or not shown; ! = a repeat was not active. Rule as the data show it, unless noted: active = inhibition above about 40%; inactive = the rest.
SMILES,mcGAS inh,NPYLR7 ag,hcGAS lum
CO[C@@]1(NC(=O)CSCC#N)C(=O)N2C(C(=O)O)=C(CSc3nnnn3C)CSC21 (some centres not stated),nt,49!,i
C[C@@H](NC(=O)/C(C#N)=C/c1ccc(O)c(O)c1)c1ccccc1,i,i,i
C=CCN1C[C@@H]2C[C@@H](C(=O)O)N(C(=O)c3cc(C)oc3C)c3cccc(c32)C1=O,i,i,i
O=C1CCCc2occ(C(=O)N3CCC4(CC3)OCc3ccccc34)c21,nt,i,i
Cc1cccc2ncc(C(=O)N3CCC4(CCNC(=O)CC4)CC3)c(=O)n12,nt,i,i
CC(C)CNC(=O)CN(C)C(=O)c1csc(Nc2cc(Cl)ccc2Cl)n1,nt,i,166
CCCC[n+]1c(C)cc(C=C2Sc3ccccc3N2CC)cc1C,nt,258,i
N#CCSc1sc2c(O)cc(=O)[nH]c2c1C#N,60,i,i
CCN(CC)C1CCN(C(=O)c2cn(CCCc3ccccc3)nn2)C1 (configuration not stated),nt,i,i
CNC(=O)CSc1cn(CC(=O)N2CCCCCC2)c2ccccc12,i,i,i
Cc1nc2ncccc2cc1C(=O)N1CCC2(CCNC(=O)CC2)CC1,nt,55,i
O=C(Nc1ccc(NC2CCCCC2)cc1)c1nccc2ccccc12,nt,i,i
Cc1cc(CO)c(OCCOCCOc2c(CO)cc(C)cc2CO)c(CO)c1,nt,i,62
Cc1ccc(CNC(=O)NC(c2ccc3c(c2)OCCCO3)C(C)C)cc1F (configuration not stated),i,47,i
CC(=O)N1N=C(Cc2ccccc2)OC1C(=O)Nc1ccc(C(C)(C)C)cc1 (configuration not stated),nt,i,i
CCc1nn(C(C)C(=O)NC(C)CCc2ccco2)c(=O)c2cc3occc3n12 (configuration not stated),i,68,i
NC(=O)c1ncn(C2O[C@H](CO)[C@@H](O)[C@H]2O)c1N (some centres not stated),nt,i,i
CCn1c(=O)[nH]c(=O)c2ccc(-c3ccc(Cl)cc3)nc21,nt,i,i
CCOc1ccccc1NC(=O)CSc1nc(=O)n(CCCN(CC)CC)c2c1CCC2,i,i,i
CC(C)C(NC(=O)c1cccc(F)c1)c1ccc2c(c1)OCCCO2 (configuration not stated),nt,i,i
Cc1sc2nc(CN3CCOCC3)nc(N3CCN(c4ncccn4)CC3)c2c1C,i,i,i
N#CCOc1ccc(-c2nnco2)cc1,nt,i,i
Nc1c2ccccc2nc2ccccc12,nt,i,72
CCCCN=C(N)N=C(N)N,nt,i,i
CCCCC(CC)C(=O)Oc1ccc(-c2nc3cc(C)ccn3c2NC(C)(C)CC(C)(C)C)cc1OC (configuration not stated),i,i,i
SMILES,mcGAS inh,NPYLR7 ag,hcGAS lum
CCCNC(=O)N(CCN(C)C)Cc1nccn1Cc1ccc(OC)cc1,i,i,i
CCN(CC)C(=O)Oc1ccc2c(ccn2Cc2ccccc2F)c1NC(=O)c1cc(F)cc(C(F)(F)F)c1,i,i,i
O=C1c2ccc(O)c(O)c2C(=O)c2c(O)ccc(O)c21,79.4,nt,46.8
Fc1ccccc1Nc1nc(-c2cccs2)nc2cc(Cl)ccc12,i,i,i
Cc1nc(C(C)NC(=O)c2cnn(-c3ccccc3Cl)c2C)no1 (configuration not stated),nt,i,i
COCCN(Cc1csc(COc2c(OC)cccc2OC)n1)C(=O)c1cccs1,i,i,i
Nc1ncnc2c1ncn2[C@@H]1O[C@H](CO)[C@@H](O)[C@H]1O,nt,52,i
CCN1C(=O)/C(=C/C=C2/Sc3ccccc3N2CC)SC1=Nc1ccccc1C,i,i,i
Cc1ncc(C[n+]2csc(CCOC(=O)C3CC4CCC3C4)c2C)c(N)n1 (configuration not stated),nt,i,i
Cc1c(C(=O)O)cnc2c([N+](=O)[O-])cnn12,i,i,41
CCN1C(=Cc2cc(C)[n+](CC3CCCO3)c(C)c2)Sc2ccccc21 (configuration not stated),i,123,i
CC(C)(C)c1ccc(-c2nnc(SCC(=O)NCC(C)(C)N3CCOCC3)n2C2CCCC2)cc1,nt,i,i
COc1ccc(Nc2ncccc2C(=O)N2CCC(C)CC(C)(C)C2)cc1 (configuration not stated),i,i,i
CC(O)C1CCN(C(=O)c2cccc(C(F)(F)F)c2F)CC1 (configuration not stated),nt,i,i
FC(F)(F)c1cc(-c2cccs2)nc2ncnn12,i,94.7,i
Cc1ccccc1C1c2ccsc2CCN1CCC(=O)N1CCN(S(=O)(=O)c2ccc(Cl)cc2)C(C)C1 (configuration not stated),i,i,i
CC(C)(C)c1ccccc1OCC(O)CN1C(=O)NC(C)(C2CC2)C1=O (configuration not stated),nt,i,i
O=C1NC(=S)SC1=Cc1cccc(C(F)(F)F)c1,82,i,i
COc1ccc2c(c1)OC/C(=C\c1ccc(OC)c(O)c1)C2=O,45.7,nt,i
NC(=O)c1c(SCc2ccccc2)sc2c(O)cc(=O)[nH]c12,i,i,i
O=C1NC(=S)S/C1=C/c1cccc(O)c1,nt,i,i
CCOC(=O)C1CCCCN1C(=O)C1CCN(c2ncccn2)CC1 (configuration not stated),i,i,i
Cc1cc(O)c(CN2CCN(C)CC2)c2c1C(=O)/C(=C/c1cc3cc(Br)ccc3o1)O2,i,i,i
CC1=CCC=CC1C(=O)NC1CCc2[nH]c3c(C)cc(Cl)cc3c2C1 (configuration not stated),i,i,i
COc1cc(C=C(C#N)S(=O)(=O)c2ccc(F)cc2)cc(Br)c1O,nt,183,i
SMILES,mcGAS inh,NPYLR7 ag,hcGAS lum
COC(=O)C1CCN(S(=O)(=O)c2cc(Br)ccc2Br)CC1,nt,i,i
Cc1cc2c(c(-c3ccc4c(cnn4C)c3)c1)OC(CN)C2 (configuration not stated),nt,76,i
Cc1cc(C)c(CNC(=O)c2ccc(-n3cncn3)cc2)c(=O)[nH]1,nt,i,i
CCC1=NN2C(=N)/C(=C\c3ccccc3Br)C(=O)N=C2S1,nt,i,i
CC(CC(=O)NC(C)C12CC3CC(CC(C3)C1)C2)c1ccccc1 (configuration not stated),nt,i,i
CCN(CC)c1ccc(/C=C2/SC(=S)N(CC(=O)O)C2=O)cc1,i,42,i
COc1ccccc1C(=O)n1nc(C)n(-c2ccc(C)cc2)c1=S,nt,i,i
Cc1nc2ccc(N)cc2s1,i,i,i
Cc1ccc(CS(=O)(=O)c2cn(CC(=O)Nc3nc(C)cs3)c3ccccc23)cc1,nt,i,i
Cc1ccccc1NC(=O)N1CCN(C(=O)c2cc(-c3ccc(Cl)cc3)n(-c3cccc(F)c3)c2C)CC1,i,i,i
OC1c2ccccc2-c2c3c(cc4c2C1NCC4)OCO3 (configuration not stated),44,i,42
O=c1c(-c2ccccc2)coc2cc(O)cc(O)c12,nt,i,70.4
O=C(c1c(F)c(F)cc(F)c1F)N1CCC(Cc2ccc(C(F)(F)F)cc2)CC1,i,i,i
Nc1c2c(nc3ccccc13)CCCC2,i,i,i
CCOc1cc(/C=N\n2cnnc2)cc(Cl)c1OCc1ccccc1Cl,nt,i,i
CCC1=NN2C(=N)/C(=C\c3ccc(OC)c(OC)c3OC)C(=O)N=C2S1,44,i,i
Cc1ncc([N+](=O)[O-])n1CCN1C(=O)c2c(C(C)C)nc3ccc(F)cc3c2C1=O,i,i,i
c1ccn2c(Sc3ncnc4sc5c(c34)CCCC5)nnc2c1,nt,i,i
CCOc1cccc(/C=C(/C#N)c2nc(C)cs2)c1OC(F)F,nt,i,i
O=C1c2ccccc2C(=O)c2c1ccc(O)c2O,nt,i,i

# Screening results as filed in PubChem.
